Here are results for 6 compounds from the supplement of paper PMC6522484.

For test [1], the system named is DLD1. Briefly: cell viability (CellTiter-Glo) relative to plate median (fraction of plate median); higher = more viable cells. The note with it: 5 µM; treatment time 24 h; reporter: 7TFP. In short, it runs like this: (§1)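 Colorectal cancer cell lines stably carrying lentiviral TCF/Wnt firefly luciferase reporters (7TFP or TCF4/Wnt) were plated in 384-well plates and, 24 h later, given library compounds at a final 5 µM for 24 h. Firefly luciferase or CellTiterGlo luminescence was read on parallel plates with a Tecan F500 reader. Each well's signal was normalised to the plate median in webcellHTS2 (additive, without log transformation). Values are the mean of two independent replicates.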
On the technique in general: Cellular ATP, detected with luciferase, serves as a proxy for viable cell number.

The subject of a further test is HCT116. The description is as above. The note with it: 5 µM; treatment time 24 h; reporter: TCF4/Wnt. Put shortly: as §1
For test [2], the system named is SW480. The description is as above. The note with it: 5 µM; treatment time 24 h; reporter: 7TFP. In short, it runs like this:
as §1

Test [3] relates to DLD1. Briefly: TCF/Wnt firefly luciferase reporter signal relative to plate median (fraction of plate median); higher = higher Wnt reporter signal. The conditions noted are these: 5 µM; treatment time 24 h; reporter: 7TFP. Put shortly:
as §1
(In general: In a reporter assay the amount or activity of a reporter protein is the signal.)

In test [4] the test system is SW480. The description is as above. The conditions noted are these: 5 µM; treatment time 24 h; reporter: 7TFP. In short, it runs like this: as §1

± gives the standard deviation of the averaged measurements.

In the case of `CO[C@@]12[C@H](COC(N)=O)C3=C(C(=O)C(C)=C(N)C3=O)N1C[C@@H]1N[C@@H]12`, the values for the cell viability in the test with DLD1 [1], in the test with HCT116 and in the test on SW480 [2] were 1.12 ± 0.057, 1.01 and 1.25 ± 0.021, respectively. Moreover, the “TCF/Wnt firefly luciferase reporter signal” value was determined as 0.974 ± 0.094 with DLD1 [3] and 0.843 ± 0.13 with SW480 [4].

Consider `O=C(O)C1(C(=O)O)CCC1.[NH2-].[NH2-].[Pt+2]`, for which the cell viability is 1.02 ± 0.059 with DLD1 [1], 1.08 ± 0.15 with HCT116 and 0.97 ± 0.028 in the test with SW480 [2]. The “TCF/Wnt firefly luciferase reporter signal” value in the test on DLD1 [3] turned out to be 1.15 ± 0.099; in the test on SW480 [4], 1 ± 0.039.

For `O=C(CC(=O)c1ccccc1)c1ccccc1`, the cell viability in the test with DLD1 [1] came to 0.972 ± 0.069; in the test with HCT116, 0.82 ± 0.026; with SW480 [2], 1.03. Moreover, the “TCF/Wnt firefly luciferase reporter signal” value in the test on DLD1 [3] came out at 1.15 ± 0.021; in the test with SW480 [4] it was 1.17 ± 0.057.

On to `CCN(CC)CCOC(=O)c1ccc(N)cc1`, for which the cell viability was determined as 1.01 ± 0.12 in the test with DLD1 [1], 1.05 ± 0.028 in the test on HCT116 and 1.03 ± 0.021 with SW480 [2]. In addition, the “TCF/Wnt firefly luciferase reporter signal” value in the test on DLD1 [3] was 1.09 ± 0.092; in the test on SW480 [4], 1.06 ± 0.014.

Take `Cc1oncc1C(=O)Nc1ccc(C(F)(F)F)cc1`: the cell viability with DLD1 [1] turned out to be 1.05 ± 0.11; with HCT116 it was 1.15; in the test with SW480 [2] it was 1.13 ± 0.071. The “TCF/Wnt firefly luciferase reporter signal” value with DLD1 [3] is 1.14 ± 0.05; with SW480 [4], 1.05 ± 0.11.

Consider `COc1ccc(C(=O)c2ccccc2)c(O)c1`, for which the figures for the cell viability in the test on DLD1 [1], in the test on HCT116 and with SW480 [2] were 1.04 ± 0.042, 1.185 ± 0.0071 and 1.01 ± 0.016, respectively. Besides, the “TCF/Wnt firefly luciferase reporter signal” value came to 0.8625 ± 0.0064 with DLD1 [3] and 1.05 ± 0.028 in the test with SW480 [4].
